Measurements as given in the supplement of paper PMC10849652.
Targets with a hit are over-represented here; the source holds about 7,900 in all. About 0.6% of all pairs of compound and target were hits.

Columns and labels:
Test in all cases: log2 fold change, soluble protein after heating vs DMSO (PISA); higher = thermal stabilisation; K562 cells, 10 uM, 30 min; active = over 0.2 and 3.5 SD of the protein, either way, in both replicates (recomputed)
IRAK-1-4 Inhibitor I = compound: C1COCCN1CCN2C3=CC=CC=C3N=C2NC(=O)C4=CC(=CC=C4)[N+](=O)[O-] [IRAK-1-4 Inhibitor I]
Summary of the method: (§1)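 K562 cells (2×10^6 cells/mL) were treated with 10 μM compound for 30 min, and aliquots were heated for 3 min over 48°C-58°C. Pooled aliquots were extracted in PBS with 0.5% NP-40 at 4°C, and the supernatant after 21,000xg for 90 min was measured by TMTpro 16plex LC-MS/MS with channel sums equalised. Reported thermal stability, relative to control samples and from duplicates, is a log2 fold change.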

ibrutinib = compound: C=CC(=O)N1CCC[C@@H](n2nc(-c3ccc(Oc4ccccc4)cc3)c3c(N)ncnc32)C1 [ibrutinib]
Summary of the method: as §1

[1] = compound: CC(=O)c1cnc2ccc(-c3cc(Cl)c(O)c(Cl)c3)nc2c1N[C@H]1CC[C@H](CN(C)C)CC1
Summary of the method: as §1

ralimetinib = compound: CC(C)(C)Cn1c(N)nc2ccc(-c3[nH]c(C(C)(C)C)nc3-c3ccc(F)cc3)nc21 [ralimetinib]
Summary of the method: as §1

[2] = compound: CC(C)(O)CC(=O)NCCn1ccc2ncnc(Nc3ccc(Oc4cccc(C(F)(F)F)c4)c(Cl)c3)c21
Summary of the method: as §1

[3] = compound: CC(C)C1=C2N=C(C=C(N2N=C1)NCC3=CC=CC=C3)NCCCCCCN
Summary of the method: as §1

[4] = compound: CC(C)C[C@@H](C=O)NC(=O)[C@H](CC(C)C)NC(=O)[C@H](CC(C)C)NC(=O)OCc1ccccc1
Summary of the method: as §1

pinometostat = compound: CC(C)N(C[C@H]1O[C@@H](n2cnc3c(N)ncnc32)[C@H](O)[C@@H]1O)[C@H]1C[C@@H](CCc2nc3cc(C(C)(C)C)ccc3[nH]2)C1 [pinometostat]
Summary of the method: as §1

[5] = compound: CC1=C(C(CC(=O)N1)C2=CC=C(C=C2)C(F)(F)F)C(=O)NC3=C(C=C4C(=C3)C=NN4)F
Summary of the method: as §1

[6] = compound: CC1=C(C2=C(C=C1)C(=O)C3=CC=CC=C3N2CCCN)C
Summary of the method: as §1

Measured: log2 fold change

PRCP (UniProt P42785)
inactive: IRAK-1-4 Inhibitor I 0.04 | ibrutinib 0.012 | [1] 0.014 | ralimetinib -0.01 | [2] -0.072 | [3] -0.077 | [4] -0.025 | pinometostat -0.006 | [5] 0.012 | [6] -0.101

PEX7 (UniProt O00628)
Sequence of UniProt O00628 (O00628 whole entry, looked up): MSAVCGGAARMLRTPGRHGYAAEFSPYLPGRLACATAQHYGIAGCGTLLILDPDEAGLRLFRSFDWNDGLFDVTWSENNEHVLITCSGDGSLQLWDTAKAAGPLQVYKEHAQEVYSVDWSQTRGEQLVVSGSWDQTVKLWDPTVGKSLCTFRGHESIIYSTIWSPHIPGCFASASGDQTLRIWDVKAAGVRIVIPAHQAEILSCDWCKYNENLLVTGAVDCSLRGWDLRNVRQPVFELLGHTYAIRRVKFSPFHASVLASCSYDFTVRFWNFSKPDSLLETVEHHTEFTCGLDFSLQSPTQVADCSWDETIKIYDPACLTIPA
inactive: IRAK-1-4 Inhibitor I 0.03 | ibrutinib -0.092 | [1] -0.106 | ralimetinib -0.064 | [2] -0.057 | [3] -0.006 | [4] 0.003 | pinometostat -0.034 | [5] 0.025 | [6] 0.033

PRKAA1 isoform 2 (UniProt Q13131)
active: [1] -0.343
inactive: IRAK-1-4 Inhibitor I 0.046 | ibrutinib -0.006 | ralimetinib -0.003 | [2] -0.009 | [3] -0.025 | [4] -0.014 | pinometostat -0.014 | [5] 0.022 | [6] 0.019

PELP1 (UniProt Q8IZL8)
Sequence of UniProt Q8IZL8 (Q8IZL8 whole entry, looked up): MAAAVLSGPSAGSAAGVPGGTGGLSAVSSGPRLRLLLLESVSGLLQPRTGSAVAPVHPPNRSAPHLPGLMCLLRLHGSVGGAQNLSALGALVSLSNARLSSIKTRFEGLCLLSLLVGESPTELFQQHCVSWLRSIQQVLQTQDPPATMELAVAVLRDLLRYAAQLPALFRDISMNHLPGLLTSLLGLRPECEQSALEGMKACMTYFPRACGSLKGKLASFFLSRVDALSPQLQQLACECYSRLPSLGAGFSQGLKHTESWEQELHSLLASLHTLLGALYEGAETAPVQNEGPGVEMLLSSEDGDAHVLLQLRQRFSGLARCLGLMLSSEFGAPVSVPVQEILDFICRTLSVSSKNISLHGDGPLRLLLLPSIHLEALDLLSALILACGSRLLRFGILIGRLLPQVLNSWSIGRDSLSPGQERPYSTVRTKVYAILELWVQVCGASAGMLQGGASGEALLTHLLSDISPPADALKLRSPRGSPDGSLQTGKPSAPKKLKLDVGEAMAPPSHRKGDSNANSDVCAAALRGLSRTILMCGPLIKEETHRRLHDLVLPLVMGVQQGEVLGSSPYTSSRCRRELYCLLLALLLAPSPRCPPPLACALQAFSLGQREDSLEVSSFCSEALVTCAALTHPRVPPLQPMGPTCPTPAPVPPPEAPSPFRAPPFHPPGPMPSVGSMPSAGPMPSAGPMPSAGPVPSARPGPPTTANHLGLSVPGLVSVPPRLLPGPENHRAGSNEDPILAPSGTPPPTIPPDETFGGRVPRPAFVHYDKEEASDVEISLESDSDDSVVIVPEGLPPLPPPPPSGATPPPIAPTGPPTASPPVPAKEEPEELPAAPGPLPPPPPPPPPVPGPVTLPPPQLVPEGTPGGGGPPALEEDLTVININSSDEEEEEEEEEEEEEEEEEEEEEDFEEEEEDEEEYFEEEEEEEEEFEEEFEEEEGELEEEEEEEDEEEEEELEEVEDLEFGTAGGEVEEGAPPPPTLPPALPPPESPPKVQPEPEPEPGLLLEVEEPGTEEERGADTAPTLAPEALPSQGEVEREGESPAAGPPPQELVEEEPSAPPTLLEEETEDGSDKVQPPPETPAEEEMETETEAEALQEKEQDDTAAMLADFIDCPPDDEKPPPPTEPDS
inactive: IRAK-1-4 Inhibitor I 0.017 | ibrutinib -0.017 | [1] -0.106 | ralimetinib 0.04 | [2] -0.031 | [3] 0.017 | [4] -0.019 | pinometostat 0.008 | [5] 0.029
active: [6] -2.07

PRKCA (UniProt P17252)
inactive: IRAK-1-4 Inhibitor I 0.012 | ibrutinib -0.02 | ralimetinib -0.039 | [2] -0.02 | [3] -0.035 | [4] 0.104 | pinometostat -0.015 | [5] 0.011 | [6] 0.064
active: [1] -0.595

POLR2M (UniProt P0CAP2)
Sequence of UniProt P0CAP2 (P0CAP2 whole entry, looked up): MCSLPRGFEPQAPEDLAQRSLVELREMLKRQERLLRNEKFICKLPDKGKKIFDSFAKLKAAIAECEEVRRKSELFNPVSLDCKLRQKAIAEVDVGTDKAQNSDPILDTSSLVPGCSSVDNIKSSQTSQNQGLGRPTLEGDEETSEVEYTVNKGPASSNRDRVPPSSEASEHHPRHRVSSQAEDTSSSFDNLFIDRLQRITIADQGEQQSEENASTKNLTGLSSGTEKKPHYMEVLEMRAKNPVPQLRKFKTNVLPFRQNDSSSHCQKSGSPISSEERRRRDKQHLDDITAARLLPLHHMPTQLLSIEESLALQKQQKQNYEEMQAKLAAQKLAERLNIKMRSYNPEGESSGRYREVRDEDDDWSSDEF
inactive: IRAK-1-4 Inhibitor I -0.022 | ibrutinib -0.017 | [1] 0.067 | ralimetinib 0.016 | [2] 0.001 | [3] 0.059 | [4] 0.058 | pinometostat -0.02 | [5] 0.067 | [6] 0

POLR3D (UniProt P05423)
inactive: IRAK-1-4 Inhibitor I -0.017 | ibrutinib 0.766 | [1] 0.022 | ralimetinib 0.043 | [2] -0.1 | [3] -0.158 | [4] -0.002 | pinometostat 0.109 | [5] 0.012 | [6] 0.009

PDIK1L (UniProt Q8N165)
Sequence of UniProt Q8N165 (Q8N165 whole entry, looked up): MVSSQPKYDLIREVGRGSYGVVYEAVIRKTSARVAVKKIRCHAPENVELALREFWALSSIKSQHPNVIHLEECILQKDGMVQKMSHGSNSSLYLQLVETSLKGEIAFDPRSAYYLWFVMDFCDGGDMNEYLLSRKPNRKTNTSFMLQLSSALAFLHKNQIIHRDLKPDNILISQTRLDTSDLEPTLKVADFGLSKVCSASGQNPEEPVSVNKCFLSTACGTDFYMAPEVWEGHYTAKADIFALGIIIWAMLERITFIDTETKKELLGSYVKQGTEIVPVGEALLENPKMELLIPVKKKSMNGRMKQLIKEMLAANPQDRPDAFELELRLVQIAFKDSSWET
active: [1] -0.693
inactive: IRAK-1-4 Inhibitor I -0.006 | ibrutinib -0.205 | ralimetinib -0.173 | [2] 0.032 | [3] -0.139 | [4] 0.091 | pinometostat -0.012 | [5] 0.052 | [6] -0.197

PHKA2 (UniProt P46019)
inactive: IRAK-1-4 Inhibitor I 0.053 | ibrutinib -0.095 | [1] 0.049 | ralimetinib 0.011 | [2] -0.1 | [3] -0.143 | [4] 0.065 | pinometostat 0.138 | [5] 0.176 | [6] 0.028

PURA (UniProt Q00577)
Sequence of UniProt Q00577 (Q00577 whole entry, looked up): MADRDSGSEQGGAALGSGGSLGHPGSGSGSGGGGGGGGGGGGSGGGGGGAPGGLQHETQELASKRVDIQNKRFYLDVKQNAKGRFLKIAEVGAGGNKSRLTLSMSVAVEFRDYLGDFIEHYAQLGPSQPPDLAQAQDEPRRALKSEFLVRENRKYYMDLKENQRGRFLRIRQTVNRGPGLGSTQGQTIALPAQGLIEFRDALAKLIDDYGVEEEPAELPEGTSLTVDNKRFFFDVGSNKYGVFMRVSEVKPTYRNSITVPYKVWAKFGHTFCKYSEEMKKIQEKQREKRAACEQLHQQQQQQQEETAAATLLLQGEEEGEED
active: [6] -0.792
inactive: IRAK-1-4 Inhibitor I -0.151 | ibrutinib 0.096 | [1] 0.169 | ralimetinib 0.064 | [2] 0.276 | [3] 0.129 | [4] 0.079 | pinometostat 0.087 | [5] -0.005

PRPF38A (UniProt Q8NAV1)
Sequence of UniProt Q8NAV1 (Q8NAV1 whole entry, looked up): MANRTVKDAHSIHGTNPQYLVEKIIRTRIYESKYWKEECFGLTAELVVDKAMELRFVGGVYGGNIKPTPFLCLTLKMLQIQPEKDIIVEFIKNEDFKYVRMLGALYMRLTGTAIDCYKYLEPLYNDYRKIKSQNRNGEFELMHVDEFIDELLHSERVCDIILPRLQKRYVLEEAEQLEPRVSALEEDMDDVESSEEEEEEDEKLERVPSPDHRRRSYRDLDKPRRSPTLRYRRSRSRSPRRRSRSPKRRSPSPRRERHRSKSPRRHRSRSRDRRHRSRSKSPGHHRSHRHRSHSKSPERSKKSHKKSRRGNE
active: [1] -0.237
inactive: IRAK-1-4 Inhibitor I 0.011 | ibrutinib -0.051 | ralimetinib 0.03 | [2] 0.012 | [3] -0.029 | [4] 0.005 | pinometostat 0.027 | [5] 0.045 | [6] -0.014

PKN2 (UniProt Q16513)
active: [1] -0.797
inactive: IRAK-1-4 Inhibitor I -0.017 | ibrutinib -0.054 | ralimetinib 0.085 | [2] -0.042 | [3] -0.051 | [4] 0.085 | pinometostat 0.141 | [5] -0.025 | [6] -0.016

PECAM1 (UniProt P16284)
inactive: IRAK-1-4 Inhibitor I 0.021 | ibrutinib 0.004 | [1] -0.031 | ralimetinib -0.002 | [2] -0.082 | [3] 0.141 | [4] -0.057 | pinometostat 0.012 | [5] 0.039
active: [6] 0.261

PLSCR1 (UniProt O15162)
Sequence of UniProt O15162 (O15162 whole entry, looked up): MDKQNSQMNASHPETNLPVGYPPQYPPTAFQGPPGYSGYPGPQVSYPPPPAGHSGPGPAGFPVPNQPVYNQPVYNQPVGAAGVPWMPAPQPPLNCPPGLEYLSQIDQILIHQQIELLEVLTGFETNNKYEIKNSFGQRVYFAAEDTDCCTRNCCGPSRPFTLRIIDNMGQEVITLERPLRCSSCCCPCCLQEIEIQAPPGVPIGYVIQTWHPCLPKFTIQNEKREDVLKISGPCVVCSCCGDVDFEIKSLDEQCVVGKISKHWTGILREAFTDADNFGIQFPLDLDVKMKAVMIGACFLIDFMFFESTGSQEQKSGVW
inactive: IRAK-1-4 Inhibitor I -0.003 | ibrutinib 0.002 | [1] -0.025 | ralimetinib -0.046 | [2] 0.047 | [3] 0.031 | [4] -0.036 | pinometostat -0.015 | [5] -0.011 | [6] 0.031

PDS5B (UniProt Q9NTI5)
inactive: IRAK-1-4 Inhibitor I -0.184 | ibrutinib -0.102 | [1] -0.052 | ralimetinib -0.01 | [2] -0.093 | [3] -0.166 | [4] 0.124 | pinometostat 0.093 | [5] -0.078 | [6] 0.02

PIK3C3 (UniProt Q8NEB9)
inactive: IRAK-1-4 Inhibitor I -0.012 | ibrutinib -0.005 | [1] 0.058 | ralimetinib 0.082 | [2] 0.002 | [3] -0.003 | [4] 0.035 | pinometostat 0.14 | [5] -0.021 | [6] 0.013

PSMD7 (UniProt P51665)
active: [4] -0.216
inactive: IRAK-1-4 Inhibitor I 0.055 | ibrutinib -0.006 | [1] 0.028 | ralimetinib 0.01 | [2] 0.057 | [3] 0.019 | pinometostat 0.066 | [5] 0.034 | [6] -0.029

PPP4R3B (UniProt Q5MIZ7)
inactive: IRAK-1-4 Inhibitor I 0.027 | ibrutinib -0.024 | [1] -0.018 | ralimetinib -0.014 | [2] 0.095 | [3] -0.069 | [4] -0.023 | pinometostat -0.021 | [5] 0.034 | [6] -0.069

PSMB6 (UniProt P28072)
active: [4] 0.4
inactive: IRAK-1-4 Inhibitor I -0.007 | ibrutinib -0.025 | [1] 0.049 | ralimetinib -0.045 | [2] 0.045 | [3] 0.129 | pinometostat -0.053 | [5] 0.046 | [6] 0

PTP4A1 (UniProt Q93096)
Sequence of UniProt Q93096 (Q93096 whole entry, looked up): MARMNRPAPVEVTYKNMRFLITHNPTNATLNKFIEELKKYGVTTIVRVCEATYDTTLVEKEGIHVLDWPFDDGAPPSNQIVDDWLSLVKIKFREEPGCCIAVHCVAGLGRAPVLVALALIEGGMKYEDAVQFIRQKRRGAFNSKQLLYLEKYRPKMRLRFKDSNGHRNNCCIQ
inactive: IRAK-1-4 Inhibitor I -0.011 | ibrutinib -0.05 | [1] 0.092 | ralimetinib -0.096 | [2] 0.013 | [3] -0.049 | [4] -0.062 | pinometostat -0.02 | [5] 0.008 | [6] -0.179

PPP2R5E (UniProt Q16537)
inactive: IRAK-1-4 Inhibitor I -0.01 | ibrutinib -0.001 | [1] -0.033 | ralimetinib -0.029 | [2] -0.046 | [3] -0.144 | [4] 0.019 | pinometostat 0.015 | [5] 0.028 | [6] 0.136

QRICH1 (UniProt Q2TAL8)
inactive: IRAK-1-4 Inhibitor I -0.108 | ibrutinib -0.024 | [1] 0.048 | ralimetinib 0.055 | [2] -0.237 | [3] -0.321 | [4] 0.08 | pinometostat 0.026 | [5] 0.029 | [6] -0.08

PCNT (UniProt O95613)
inactive: IRAK-1-4 Inhibitor I 0.085 | ibrutinib -0.078 | [1] -0.079 | ralimetinib -0.113 | [2] -0.021 | [3] 0.053 | [4] 0.229 | pinometostat 0.069 | [5] 0.077 | [6] -0.018

PPP2R5C isoform 4 (UniProt Q13362)
inactive: IRAK-1-4 Inhibitor I 0.027 | ibrutinib -0.051 | [1] 0.019 | ralimetinib -0.15 | [2] -0.07 | [3] -0.02 | [4] 0.034 | pinometostat 0.043 | [5] 0.016 | [6] -0.032

PBK (UniProt Q96KB5)
Sequence of UniProt Q96KB5 (Q96KB5 whole entry, looked up): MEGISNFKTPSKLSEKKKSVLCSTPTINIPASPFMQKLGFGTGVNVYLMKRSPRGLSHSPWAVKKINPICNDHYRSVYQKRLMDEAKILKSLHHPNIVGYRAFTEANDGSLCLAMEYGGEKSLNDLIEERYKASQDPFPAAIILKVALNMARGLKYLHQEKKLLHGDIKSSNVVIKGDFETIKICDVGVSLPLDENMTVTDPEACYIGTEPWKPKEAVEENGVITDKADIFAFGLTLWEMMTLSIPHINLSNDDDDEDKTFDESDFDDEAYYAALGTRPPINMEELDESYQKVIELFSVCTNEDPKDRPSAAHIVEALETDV
inactive: IRAK-1-4 Inhibitor I -0.142 | ibrutinib -0.059 | [1] 0 | ralimetinib 0.111 | [2] -0.144 | [3] -0.286 | [4] 0.06 | pinometostat 0.071 | [5] -0.011 | [6] -0.08

PRKAR1B (UniProt P31321)
inactive: IRAK-1-4 Inhibitor I 0.005 | ibrutinib 0.004 | [1] -0.112 | ralimetinib 0.143 | [2] -0.013 | [3] -0.11 | [4] 0.007 | pinometostat 0.105 | [5] -0.079 | [6] -0.104

POLA2 (UniProt Q14181)
active: [3] -0.258
inactive: IRAK-1-4 Inhibitor I 0.015 | ibrutinib -0.038 | [1] -0.073 | ralimetinib -0.028 | [2] -0.083 | [4] 0.011 | pinometostat 0.041 | [5] 0 | [6] -0.021

PSMC1 (UniProt P62191)
active: [4] -0.212
inactive: IRAK-1-4 Inhibitor I -0.053 | ibrutinib -0.024 | [1] 0.056 | ralimetinib 0.018 | [2] 0.002 | [3] 0.04 | pinometostat 0.032 | [5] 0.031 | [6] -0.007

PTPN12 (UniProt Q05209)
inactive: IRAK-1-4 Inhibitor I -0.011 | ibrutinib -0.008 | ralimetinib 0.004 | [2] 0.039 | [3] -0.101 | [4] 0.057 | pinometostat 0.045 | [5] -0.004 | [6] 0.004
active: [1] 0.264

RAB11FIP1 (UniProt Q6WKZ4)
Sequence of UniProt Q6WKZ4 (Q6WKZ4 whole entry, looked up): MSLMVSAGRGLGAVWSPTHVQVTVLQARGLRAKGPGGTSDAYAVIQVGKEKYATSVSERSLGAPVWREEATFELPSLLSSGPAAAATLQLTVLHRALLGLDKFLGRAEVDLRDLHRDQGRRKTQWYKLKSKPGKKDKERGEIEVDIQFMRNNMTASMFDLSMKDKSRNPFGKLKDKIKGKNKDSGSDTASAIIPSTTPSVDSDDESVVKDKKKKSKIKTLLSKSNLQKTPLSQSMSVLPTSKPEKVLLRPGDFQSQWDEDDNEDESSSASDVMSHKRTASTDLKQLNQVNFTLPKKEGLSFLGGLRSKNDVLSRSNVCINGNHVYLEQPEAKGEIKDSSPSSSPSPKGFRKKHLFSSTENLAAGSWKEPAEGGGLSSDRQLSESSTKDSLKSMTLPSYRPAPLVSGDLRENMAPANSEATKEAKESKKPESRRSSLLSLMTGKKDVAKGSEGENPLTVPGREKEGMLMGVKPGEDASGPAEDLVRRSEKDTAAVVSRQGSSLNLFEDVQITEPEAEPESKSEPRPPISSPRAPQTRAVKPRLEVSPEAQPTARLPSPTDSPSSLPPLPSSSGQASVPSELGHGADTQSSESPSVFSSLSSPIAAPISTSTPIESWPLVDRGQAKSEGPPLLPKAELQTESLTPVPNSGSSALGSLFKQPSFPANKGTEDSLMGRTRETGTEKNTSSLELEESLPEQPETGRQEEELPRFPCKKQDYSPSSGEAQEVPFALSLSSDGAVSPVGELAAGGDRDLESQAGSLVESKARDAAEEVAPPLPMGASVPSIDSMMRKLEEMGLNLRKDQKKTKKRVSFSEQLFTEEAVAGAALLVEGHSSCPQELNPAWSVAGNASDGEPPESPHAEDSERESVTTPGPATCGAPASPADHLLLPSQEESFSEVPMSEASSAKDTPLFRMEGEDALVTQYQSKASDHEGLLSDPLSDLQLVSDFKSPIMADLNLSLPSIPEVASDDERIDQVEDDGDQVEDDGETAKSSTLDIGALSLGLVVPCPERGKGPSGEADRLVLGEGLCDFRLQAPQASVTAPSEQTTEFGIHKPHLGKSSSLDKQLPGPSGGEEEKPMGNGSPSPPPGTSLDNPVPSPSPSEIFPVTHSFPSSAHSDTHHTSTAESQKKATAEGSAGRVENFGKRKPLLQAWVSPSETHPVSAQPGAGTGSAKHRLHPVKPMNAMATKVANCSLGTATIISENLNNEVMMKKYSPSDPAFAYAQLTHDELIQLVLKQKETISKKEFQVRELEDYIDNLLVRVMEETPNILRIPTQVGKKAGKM
inactive: IRAK-1-4 Inhibitor I 0.014 | ibrutinib -0.009 | [1] -0.067 | ralimetinib 0.023 | [2] -0.016 | [3] -0.118 | [4] -0.004 | pinometostat 0.059 | [5] -0.021 | [6] 0.041
